Screens from PubChem BioAssay.
Rows were chosen to be rich in hits. Some 0.78% of all compounds tested hit in one or more screens of this group.
BLM inh – Bloom syndrome helicase (human) inhibition | recombinant BLM DNA unwinding, fluorescence dequenching | Potency, µM (series often up to 56.1 µM), for the others: at the highest dose activity change, negative = inhibition, most hits filed as inhibitors | 0.2% of 350,000 active;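 note: plate controls were vehicle for no effect and no enzyme for full effect; nearly all actives have a fitted effect of over 35% in size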
Target sequence (P54132 whole entry, looked up): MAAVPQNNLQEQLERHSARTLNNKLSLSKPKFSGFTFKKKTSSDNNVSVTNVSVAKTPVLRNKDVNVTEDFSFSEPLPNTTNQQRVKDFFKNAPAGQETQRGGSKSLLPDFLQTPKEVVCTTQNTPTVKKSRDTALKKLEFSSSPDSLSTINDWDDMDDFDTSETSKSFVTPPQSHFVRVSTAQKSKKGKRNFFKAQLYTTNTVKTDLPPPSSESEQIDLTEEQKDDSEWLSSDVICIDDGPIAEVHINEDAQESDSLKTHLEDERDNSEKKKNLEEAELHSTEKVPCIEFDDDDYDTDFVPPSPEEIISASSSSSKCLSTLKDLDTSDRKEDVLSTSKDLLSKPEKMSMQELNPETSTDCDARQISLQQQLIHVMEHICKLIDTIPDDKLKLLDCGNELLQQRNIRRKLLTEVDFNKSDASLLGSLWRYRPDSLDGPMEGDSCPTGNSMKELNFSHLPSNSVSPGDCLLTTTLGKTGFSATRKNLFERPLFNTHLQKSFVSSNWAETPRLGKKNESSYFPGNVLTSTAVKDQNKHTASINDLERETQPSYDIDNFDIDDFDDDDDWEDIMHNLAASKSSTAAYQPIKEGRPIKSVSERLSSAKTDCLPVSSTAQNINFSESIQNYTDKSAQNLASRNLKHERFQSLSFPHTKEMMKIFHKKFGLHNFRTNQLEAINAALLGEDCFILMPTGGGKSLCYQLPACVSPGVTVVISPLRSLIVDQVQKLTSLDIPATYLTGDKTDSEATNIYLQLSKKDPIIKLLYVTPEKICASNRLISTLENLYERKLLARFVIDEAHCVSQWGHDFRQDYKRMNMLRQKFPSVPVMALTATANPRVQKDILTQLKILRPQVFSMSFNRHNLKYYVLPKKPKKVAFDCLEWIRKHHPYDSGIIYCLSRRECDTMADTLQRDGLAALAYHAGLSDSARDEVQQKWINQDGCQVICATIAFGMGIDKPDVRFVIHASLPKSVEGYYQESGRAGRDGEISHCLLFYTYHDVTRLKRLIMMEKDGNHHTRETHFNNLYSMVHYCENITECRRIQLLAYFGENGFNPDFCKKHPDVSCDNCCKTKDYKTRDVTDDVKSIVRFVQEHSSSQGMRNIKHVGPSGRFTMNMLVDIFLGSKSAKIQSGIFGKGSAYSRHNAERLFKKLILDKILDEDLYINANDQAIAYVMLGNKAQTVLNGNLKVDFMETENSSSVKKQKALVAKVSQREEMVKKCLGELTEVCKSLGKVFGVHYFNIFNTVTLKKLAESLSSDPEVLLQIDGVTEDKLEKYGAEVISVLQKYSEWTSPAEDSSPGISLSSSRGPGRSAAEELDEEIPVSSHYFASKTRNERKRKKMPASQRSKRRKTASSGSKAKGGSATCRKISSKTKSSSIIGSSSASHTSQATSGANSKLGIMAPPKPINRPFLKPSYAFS
L3MBTL1 inh – blocks human L3MBTL1; 0.66% of 230,000 active; Q9Y468; AlphaScreen L3MBTL1–H3K9me1 peptide binding; Potency, µM (doses to about 57.1 µM), for the others: at the top dose activity, negative = inhibition, hits mostly inhibitors; note: nearly all actives have a fitted effect of over 60% in size
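L3MBTL1 (50 nM) pre-complexed 30 min with biotinylated H3(1-15)K9me1 peptide (75 nM), then compounds added for 30 min at room temperature; AlphaScreen streptavidin donor/nickel chelate acceptor beads (10 ug/mL final) read after 30 min dark incubation.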
RECQ1 inh-1 – blocks DNA unwinding by human RECQ1; P46063; AID 2549; RECQ1 DNA unwinding, red fluorescence kinetic read; 0.54% of 240,000 active; Potency, µM (top dose mostly 57.3 µM), inactives show at the top dose activity, negative = inhibition, most hits filed as inhibitors;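 note: plate controls were vehicle for no effect and no enzyme for full effect; nearly all actives have a fitted effect of over 30% in size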
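50 nM RECQ1T1 preincubated 15 min with compound in Tris pH 8.0 buffer with MgCl2, DTT, Tween-20 and 2.5 ug/ml poly(dI-dC); started with 200 nM TAMRA/BHQ-2 forked duplex and 2 mM ATP. Unwinding read as fluorescence (525/598 nm), two reads 2 h apart.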
APEX1 inh – APE1 (human) endonuclease inhibition. P27695. recombinant APE1, TAMRA/BHQ-2 abasic DNA cleavage fluorescence. Potency, µM (titrated, usually from 65.8 µM), for the others: top-dose activity change, negative = inhibition, actives largely listed as inhibitors. 0.35% of 350,000 active;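 note: plate controls were vehicle for no effect and reference inhibitor for full effect; nearly all actives have a fitted effect of over 55% in size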
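Measures dequenching upon AP-site incision of a 5'-TAMRA/3'-BHQ-2 THF-containing duplex, 50 nM; human APE1 0.75 nM after 15 min room-temperature exposure to compound; kinetic three-point read at one-minute spacing.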
RECQ1 conf – confirmation of human RECQ1 helicase inhibitors | shares compounds with RECQ1 inh-1 | RECQ1 helicase DNA unwinding, fluorescence | Potency, µM (top dose mostly 229 µM), inactives show at the highest dose activity change, negative = inhibition, most hits filed as inhibitors | 28% of 610 active | AID 2708; note: nearly all actives have a fitted effect of over 45% in size
RECQ1 ADP FP – counter-screen for RECQ1 inhibitors: ADP displacement; Potency, µM (doses to about 228 µM), inactives show at the top dose activity change, negative = inhibition, actives largely listed as inhibitors; 27% of 530 active; shares compounds with RECQ1 inh-1; AID 2711; ADP fluorescence polarization displacement counterscreen; note: nearly all actives have a fitted effect of over 45% in size
RECQ1 inh-2 – confirmation of human RECQ1 helicase inhibitors. shares compounds with RECQ1 inh-1. recombinant RECQ1 DNA unwinding, red fluorescence. Potency, µM (series often up to 119 µM), for the others: top-dose activity, negative = inhibition, actives largely listed as inhibitors. 15% of 1,100 active. AID 504841; note: nearly all actives have a fitted effect of over 50% in size
* = called active by the depositor; i = inactive; ? = inconclusive; . = no result given; ! = not confirmed by another sample; [ ] = remark or other dose. Calls come from the whole dose curve; as a rule, active = well fitted curve in the direction sought with a large enough effect; inconclusive = small, poorly fitted or top-dose-only effect, or another doubt; inactive = no such curve, though single readings can be large; an effect the other way counts as inactive or inconclusive. Unless noted, % is set by controls: 0 for no effect and ±100 for the full control effect; potency is the fitted concentration of half-maximal effect.

SMILES	BLM inh	L3MBTL1 inh	RECQ1 inh-1	APEX1 inh	RECQ1 inh-2	others
CC1(C)CCC2=C(O1)c1ccccc1C(=O)C2=O	.	.	18µM*!	-7%	.	RECQ1 conf=?;RECQ1 ADP FP=53%
COc1cc(CN(C(=O)COc2ccc(Cl)cc2)c2ccccn2)cc(OC)c1OC	-6%	.	.	.	.
CC1(C)N=C(c2ccc(Cl)cc2)C(=O)N1	1%	-1%	35µM*	-1%	?
O=[N+]([O-])c1cc(Cl)c(O)c2ncccc12	-4%	.	-1%	?	.
O=C(Cn1cc(SCc2c(F)cccc2Cl)c2ccccc21)N1CCCC1	-5%	.	.	.	.
CCCCC/C=C\C/C=C\C/C=C\C/C=C\CCCCCC(=O)O	-1%	.	11%	-8%	.
CCn1c(=O)c(-c2cc(=O)[nH][nH]2)c(O)c2ccccc21	-4%	-30%	25µM*	-4%	3%
COc1ccc(Cl)cc1NC(=O)c1ccc2c(SCC(=O)O)c3c(nc2c1)CCCC3	-1%	.	.	46%	.
Cc1cccc(NC(=O)c2ccc(OCc3c(C)noc3C)cc2)c1	.	5%	.	-9%	.
CCN(CC)CCCNC(=O)c1c2c(nc3ccccc13)C(=O)N(C1CCCCC1)C2	2%	.	.	.	.
O=C(O)CCc1ccc(-c2ccccc2)n1CC(=O)O	-8%	-13%	-4%	6%	.
CC12C=C(/C=C/C=C/c3ccccc3)C(C)(C1)C(/C=C/c1ccccc1)CC2=O (configuration not stated)	-9%[12.4 µM]	.	-2%[11.5 µM]	?	.
Nc1ccc2nc(-c3ccccc3)[nH]c2c1	-5%	0%	-9%	0%	.
CC(C(=O)Nc1ccc(OC(F)(F)F)cc1)N1Cc2ccccc2C1=O (configuration not stated)	-4%	.	.	.	.
COc1cc(/C=C/c2ccccc2)oc(=O)c1	.	.	1%	3%	.
CO/N=C(\C(=O)N[C@@H]1C(=O)N2C(C(=O)O)=C(COC(C)=O)CS[C@H]12)c1csc(N)n1	-12%	.	-6%	9%	.
Brc1ccccc1CN1CCC(N2CCCCC2)CC1	-5%	?	?	-4%	-2%
COc1ccc2c(c1)CC/C(=C\c1ccc(OC)c(Cn3nc(C)cc3C)c1)C2=O	-12%	.	35µM*	-3%	?
COc1ccc(C2=Nn3c(nnc3-c3cccc(OC)c3OC)SC2)cc1	1%	.	-12%	-4%	.
Cc1noc(C)c1COc1ccc(C(=O)Nc2cccnc2)cc1	-19%	34%	0.89µM*	-8%	-32%	RECQ1 conf=56µM*;RECQ1 ADP FP=126µM*
COc1cc(Br)c(CCNC(=O)c2ccco2)cc1OC	-2%	-5%[11.4 µM]	?	20%	-8%
CCCCCCOC1(c2ccccc2)OC(=O)c2ccccc21 (configuration not stated)	-8%	46%	40µM*	12%	-14%
COc1ccc(-c2noc(N3CCN(c4ccc(C)cc4)C(C)C3)n2)cc1OC (configuration not stated)	-3%	.	.	.	.
Cc1ccc(S(=O)(=O)N(Cc2ccccc2)Cc2ccco2)cc1	-11%	27%	-15%	-6%	.
Cc1ccc(CCNC(=O)CN(c2ccc(C(C)C)cc2)S(=O)(=O)c2c(C)nn(C)c2C)cc1	-3%	.	.	.	.
SMILES	BLM inh	L3MBTL1 inh	RECQ1 inh-1	APEX1 inh	RECQ1 inh-2	others
COC(=O)N1C2CC(=O)O[C@@H]3c4cc5c(cc4[C@]1(C)[C@@]3(Br)c1ccccc12)OCO5	4%[12.4 µM]	.	2%[11.5 µM]	-3%[12.4 µM]	.
CN1CCN(/N=C/c2nc(-c3cccc([N+](=O)[O-])c3)n3ccccc23)CC1	-9%	-11%	-5%	?	.
CCOC(=O)Cc1cc(=O)n(-c2nc3ccccc3s2)[nH]1	-17%	28µM*	?	?	-22%
Nc1nc(Nc2cccc(Cl)c2)nc(NCc2ccco2)c1[N+](=O)[O-]	?	-29%	?	-1%	79µM*
CCOC(=O)[C@H](Cc1ccc(O)cc1)NC(=O)c1ccccc1	2%	.	-8%	-1%	.
Cc1ccc(C=C2C(=O)c3ccccc3C2=O)s1	1%	.	14µM*	-11%	.	RECQ1 conf=?;RECQ1 ADP FP=55%[91.9 µM]
CCCCc1nc2ccccc2c(=O)n1NC(=O)c1c(O)c2c(n(CC(C)C)c1=O)CCCC2	-10%	6%	i	-3%	.	RECQ1 conf=?;RECQ1 ADP FP=38%
CCN(CC)S(=O)(=O)c1ccc(C(=O)NCCSc2c(-c3ccc(F)cc3)[nH]c3ccccc23)cc1	-7%	.	.	.	.
CCCCCN=c1ccn(Cc2ccccc2)c2ccccc12	21%	.	-3%	-4%	.
Cn1cnnc1Sc1ccc(/C=C(\CC(=O)O)c2nc3ccccc3s2)cc1[N+](=O)[O-]	-7%	1%	-5%	-2%	.	RECQ1 conf=-10%;RECQ1 ADP FP=-11%
O=C(O)CCC(=O)Nc1nc2nc(-c3ccccc3)cc(-c3ccccc3)n2n1	-1%	0%	i	25%	.	RECQ1 conf=35µM*;RECQ1 ADP FP=?
O=C1C(Cl)=C(N2CCCCC2)C(=O)C(Cl)=C1c1cnc(N2CCCCC2)s1	14µM*	18µM*	16µM*	20µM*	.	RECQ1 conf=50µM*;RECQ1 ADP FP=45µM*
COc1ccc(C2C(=O)N(C3CCCCC3)CC(=O)N2CCC2=CCCCC2)cc1 (configuration not stated)	-1%	.	.	.	.
COc1ccc(Sc2ccccc2CN(C)C)cc1OC	4%	-6%	-13%	0%	.
CC1CCCN(C(=S)SCC(=O)c2cc(Br)cc(Br)c2O)C1 (configuration not stated)	-8%	-15%	?	-7%	-20%
COc1cc2c(cc1OC)C1O[C@](c3ccsc3)(C2)Oc2cc(-c3ccccc3)oc(=O)c21	-12%[12.4 µM]	.	.	-3%[12.4 µM]	.
COc1ccc(NC(=S)Nc2ccc3nc(C)c(C)nc3c2)cc1	-7%	2%	i	-8%	.
CC(C)C[C@H](NC(=O)c1nc[nH]c1C(=O)NCCCCCNC(=O)OC(C)(C)C)C(=O)OCc1ccccc1	-16%	-9%	?	?	-20%
